We go through 22 compounds from PubChem BioAssay (NCATS).

Structures are written as SMILES. Inconclusive results are not listed. Entries that show only a call come without a potency. Active and inactive are the calls of the source. The call rests on the fitted dose curve; in most records, active means well fitted cell-killing curve with a large enough effect; inconclusive means small, poorly fitted or top-dose-only effect, or effect the other way; inactive means no such curve, though single readings can be large or run the other way.

The nature of the experiment: qHTS assay to identify small molecule inhibitors of chordoma cells - UCH-1 (AID 1259355). Further: nearly all actives have a fitted effect of over 55% in size. As to conditions: UCH-1 chordoma viability, CellTiter-Glo, 48 h, combination; series mostly up to 46.1 µM. The procedure, abridged: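 800 cells/well, overnight attach; compounds pinned at 15 concs, then auranofin/camptothecin/doxorubicin/rubitecan/topotecan combo added; 48hr 37 C, 5% CO2; CellTiter-Glo, 30min RT, luminescence.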
Take `O=c1c2ccccc2[se]n1-c1ccccc1`: the Potency entry is “inactive”.
Take `c1cc2c(c(NC3=NCCN3)c1)CCCC2`: the Potency entry was “inactive”.
As to `C=CCC1(C(C)CCC)C(=O)N=C(S)NC1=O` (configuration not stated), the Potency result was “inactive”.
With `CC(=O)O[C@H]1CC[C@H]2[C@@H]3CCC4=CC(=O)CCC4=C3C=C[C@]12C` the entry was “inactive”; with `CC[C@H]1[C@@H]2C[C@H]3[C@@H]4N(C)c5ccccc5[C@]45C[C@@H](C2[C@H]5O)N3[C@@H]1O` (some centres not stated), “inactive”.
The same measure for `CC(=O)[C@H]1CC[C@H]2[C@@H]3CC[C@@H]4C[C@H](O)CC[C@]4(C)[C@H]3CC[C@]12C`: “inactive”; for `CC(=O)O[C@H]1CC[C@@]2(C)C(=CC[C@@H]3[C@@H]2CC[C@]2(C)C(=O)CC[C@@H]32)C1`: “inactive”; for `O=c1[nH]cc(N(CCCl)CCCl)c(=O)[nH]1`: “inactive”.
The same measure for `CN(C)CCCCCCN(C)C` (tested in a mixture with another compound): “inactive”; for `CN1c2ccccc2C(NCCCCCCC(=O)O)c2ccc(Cl)cc2S1(=O)=O` (configuration not stated): “inactive”.
As to `C[C@H]1CC[C@]2(NC1)O[C@H]1C[C@H]3[C@@H]4CC[C@H]5C[C@@H](O)CC[C@]5(C)[C@H]4CC[C@]3(C)[C@H]1[C@@H]2C`, the Potency entry was “inactive”.
The same measure for `COc1ccc(OC)c([C@@H](O)[C@H](C)N)c1`: “inactive”.
The same measure for `O=C(C[C@@H]1NCCC[C@H]1O)Cn1cnc2cc(Br)c(Cl)cc2c1=O`: “inactive”; for `COC1=CC=C2[C@H]3Cc4ccc(OC)c5c4[C@@]2(CCN3C)[C@H]1O5`: “inactive”.
Turning to `CCN(CC)C(=O)N[C@H]1C[C@@H]2c3cccc4[nH]cc(c34)C[C@H]2N(C)C1`, the Potency result was “inactive”.
The same measure for `C=CCN1CC[C@]23c4c5ccc(O)c4O[C@H]2[C@@H](O)C=C[C@H]3[C@H]1C5`: “inactive”; for `CCCCCCC(=O)O[C@H]1CC[C@H]2[C@@H]3CC[C@H]4CC(=O)C=C(C)[C@]4(C)[C@H]3CC[C@]12C`: “inactive”.
Regarding `O=C1CN=C(c2ccccc2)c2cc(Cl)ccc2N1CC1CC1`, the Potency entry was “inactive”.
The same measure for `CCN(CC)CCO[C@H]1CC[C@@]2(C)C(=CC[C@@H]3[C@@H]2CC[C@]2(C)C(=O)CC[C@@H]32)C1`: “inactive”.
With `CC(C)(O)C1C2OC(=O)C1C1(O)CC3OC34C(=O)OC2C14C` (configuration not stated) the entry was “inactive”; with `CC(=O)OO`, “inactive”; with `CC1(C)S[C@@H]2[C@H](N)C(=O)N2[C@H]1C(=O)O`, “inactive”.
